# Assay results published in ChEMBL document CHEMBL4513216, “Probing the Open Global Health Chemical Diversity Library for Multistage-Active Starting Points for Next-Generation Antimalarials” (ACS Infect Dis, 2020).
# Among all 69,000 compounds or so, about 8,600 (12%) showed an effect of 50% or more. Only a selection was taken, and strong results are over-represented in it overall.
# System: Plasmodium berghei
# Assay: Screen against P. berghei liver stage (PbLuc), transformed with Luciferase, at 10uM
# Format: functional, HepG2
# Conditions: tested at 10 uM
row,Compound,INHIBITION
1,NCC1CCCCN1C(=O)Cc1cccc(Cl)c1 (stereo not drawn),19%
2,Cc1cc(NCC(C)C)ccc1C(=O)N(C)C,21.5%
3,Cc1ccc(CN2CC(C(=O)Nc3ccccc3)C3(CCOCC3)C2)s1 (stereo not drawn),45.8%
4,Cc1cccc(CN2C(=O)CCC23CCN(Cc2nccn2C)CC3)n1,37.2%
5,COc1ccc(OC)c(C(O)CNC(=O)Nc2cccnc2OC)c1 (stereo not drawn),17.4%
6,CCN(CC)S(=O)(=O)N1C[C@H]2CC[C@@H](C1)N(Cc1cscn1)C2=O,51.1%
7,Cn1cccc1C(=O)N1CCCCC1c1ccn2ccnc2n1 (stereo not drawn),-11.7%
8,CS(=O)(=O)N1C[C@H]2CCCN(Cc3ccsc3)[C@H]2C1,21.6%
9,Cc1nccn1C1CCCN(C(=O)c2cccc(S(C)(=O)=O)c2)C1 (stereo not drawn),19.5%
10,CS(=O)(=O)CCS(=O)(=O)Cc1cc(Cl)c2c(c1)OCCCO2,25.5%
11,c1ccc2nc(CN3CCCC3c3noc(C4CC4)n3)ccc2c1 (stereo not drawn),54.7%
12,O=C(NCc1cccnc1N1CCCC(O)C1)c1ccsc1 (stereo not drawn),74.3%
13,CN(CCO)C1CCN(c2ncc3c(n2)CCN3c2ccccc2)CC1,22.3%
14,Cc1ccc(-c2ccnc(NCC3(N(C)C)CCOCC3)n2)c(C)n1,19.2%
15,CSCC[C@H]1CN2CCC[C@H]2CN1Cc1coc2ccc(C)cc2c1=O,43.6%
16,Cc1nc2ccccn2c1CC(=O)N[C@@H]1CC[C@@H](N2CCCC2)[C@@H]1O,-6.92%
17,Cc1cccc(NCC(=O)Nc2cc(F)ccc2F)c1C(N)=O,-33.7%
18,COc1cc2c(cc1OC)C(=O)C(Sc1nnc(C)o1)C2 (stereo not drawn),27.5%
19,Clc1ccccc1C1(c2ccnc(C3CC3)n2)CCNCC1,44.1%
20,Cc1nc2ccccc2nc1NCc1nnc2n1CCC2,52.9%
21,COCC(O)CNc1ccc(C#N)cc1C(F)(F)F (stereo not drawn),77.7%
22,CCOCC1CN(CC2CCC2)Cc2nnn(CC3CC3)c21 (stereo not drawn),44.4%

row,Compound,INHIBITION
1,Cn1cccc1C(=O)NCc1cnc2n1CCN(CC1CCOCC1)C2,20.4%
2,COCC(=O)N1CCN(Cc2cc(F)cc(Br)c2)CC1,-10.9%
3,CC(Cn1cncn1)NC(=O)Nc1ccc(F)cc1OCC1CC1 (stereo not drawn),-21.1%
4,COCCN1CCc2cc(C(=O)NC(C)C)c(NCC3CC3)nc2CC1,70.8%
5,Cc1nc(C)c(CC(=O)NCc2ccc(F)cc2)s1,-2.39%
6,NCC(CO)Cc1ccc(OC(F)(F)F)cc1 (stereo not drawn),19%
7,Cc1cnc(C2(C)CCN(Cc3csc(C)n3)CC2)s1,6.32%
8,Cc1ccc(S(=O)(=O)N2CCCC(c3n[nH]cc3C(=O)N(C)C)C2)cc1 (stereo not drawn),11.8%
9,Cc1ncsc1CN1CC[C@](C)(O)[C@@H](Oc2cccc(F)c2)C1,33.7%
10,CC(NC(=O)CCn1cccn1)c1cn(-c2ccccc2)nn1 (stereo not drawn),-15.5%
11,CC(NC(=O)c1ccc(=O)n(C)c1)c1ccccc1-n1cccn1 (stereo not drawn),53.8%
12,c1ccc(-c2noc(CCCN3CCCC3Cn3cccn3)n2)cc1 (stereo not drawn),45.7%
13,CCCNC(=O)c1cccc2ncccc12,26.7%
14,Cc1cc(N2CCC(C(=O)N(C)C)CC2)nc(-c2ccncc2)n1,-148%
15,CC(C)NC(=O)Nc1ncc(-c2cccnc2)s1,-42.9%
16,CCC(=O)N1CCC(c2nc(O)c3c(n2)CN(C2CCCCC2)CC3)C1 (stereo not drawn),38.8%
17,CC(C(=O)N1CCC(Nc2cccnn2)CC1)n1cccn1 (stereo not drawn),45.7%
18,O=C(NCc1cccs1)C1CCCN(c2cc(-n3cncn3)ncn2)C1 (stereo not drawn),13.9%
19,COCCN1CCN(S(=O)(=O)C2CC2)Cc2ccc(C)nc21,0.804%
20,CN(C)Cc1noc2c1CN(C(=O)c1ccncc1)CC2,39.4%
21,c1nc(N2CCOCC2)sc1-c1cncn1CCCN1CCCCC1,8.32%
22,c1ccc(-c2nc3c(c(NCCn4ccnn4)n2)CCNCC3)nc1,-3.01%

row,Compound,INHIBITION
1,CN(Cc1ccno1)c1nc(C2CCCC2)nc2c1cnn2C,20%
2,COCCN1C[C@@H]2CN(c3cc(OC)ncn3)CCC[C@]2(C(=O)O)C1,57.1%
3,CC(=O)N1CCC2(CC1)CC(Oc1ccccc1)CO2 (stereo not drawn),33.5%
4,Cc1ncc(CN2Cc3ccccc3OC3(CCC(CO)CC3)C2)cn1 (stereo not drawn),47.2%
5,Cc1cc(C(=O)N2CC[C@@]3(O)CCN(C(=O)N4CCCC4)C[C@H]3C2)no1,1.74%
6,Cc1cc2c(=O)n3c(nc2s1)CCN(Cc1cnc(C)n1C)CC3,23.2%
7,Cn1ncc2c(N3CCCN4CCC[C@H]4C3)nc(C(C)(C)C)nc21,31.6%
8,COCc1ncc(CN2CCC3(CCC(=O)N(CC(C)O)C3)CC2)cn1 (stereo not drawn),55.2%
9,OCc1ccc(CN(CCCn2ccnc2)Cc2ccncc2)o1,42.1%
10,CC(C)OC[C@H]1CCC[C@]12CN(S(=O)(=O)c1cccs1)CCO2,45.2%
11,COc1ncccc1C(=O)NC1CCOc2ccccc21 (stereo not drawn),33.3%
12,Cc1noc([C@@H]2C[C@H](NC(=O)NC(C)C)CN2C)n1,50.2%
13,CC(C)c1cc(C(=O)NCCN2CCOCC2)nc(N2CCCC2)n1,51.6%
14,COCCN1CCn2c(nc3cc(C(=O)NC(C)C)ccc32)C1,19.3%
15,O=C(Cc1ccccn1)N1C[C@H]2CC[C@@H](C1)N(Cc1ccccc1)C2=O,-4.86%
16,COc1ccc(C(=O)N2CC[C@H](CO)[C@H](O)C2)c(C)c1,16.8%
17,CC(C)c1nccn1-c1cccc(C2CCCN(S(=O)(=O)N(C)C)C2)n1 (stereo not drawn),50.1%
18,NC(=O)c1cc(-n2cc(-c3cccc(C(=O)O)c3)cn2)cs1,5.17%
19,c1cc(COC[C@H]2CCC[C@]23CNCCO3)ccn1,53%
20,Cc1ccsc1CN1C[C@@H]2COC[C@]2(COCC(=O)N(C)C)C1,-4.32%
21,Cc1nnc(CN2CCN(CC(O)c3ccccc3)CC2)o1 (stereo not drawn),4.71%
22,Cc1cccc2sc(NC(=O)CN3CCC(C)CC3)nc12,14.1%

row,Compound,INHIBITION
1,O=C(c1ccoc1)N1C[C@@H]2OCCN(c3ncccn3)[C@@H]2C1,-4.32%
2,O=C(Nc1cccc2c1CCCC2)c1cccnc1N1CCCNCC1,53%
3,O=C(Nc1ccc(Cl)cn1)C1CCCN(CCc2ccccn2)C1 (stereo not drawn),48.3%
4,CCn1ccnc1CN1CCN(C(C)C(=O)NCC(F)(F)F)CC1 (stereo not drawn),19.7%
5,COCC(=O)N1C[C@@H](OCc2cccnc2)[C@H]2OCCC[C@@H]21,26.5%
6,N#Cc1ccc(S(=O)(=O)Nc2cnn(C3CCOCC3)c2)cc1,5.51%
7,COCC1COCCC12CCN(C(=O)COc1ccccc1)CC2 (stereo not drawn),-10.3%
8,Cc1nccn1-c1ccc(NS(=O)(=O)c2cccnc2)cn1,6.94%
9,CNC(=O)[C@@H]1C[C@@H](NC(=O)c2ccc(OC)o2)CN1Cc1sccc1C,20.8%
10,CC(=O)c1c(F)cccc1NCC(O)C1CC1 (stereo not drawn),26%
11,O=C1CC(c2ccncc2)C2(CCN(C(=O)c3cccs3)CC2)N1 (stereo not drawn),73%
12,O=C(CC1CCCC1)N1CCCC1c1ccc(CN2CCOCC2)cn1 (stereo not drawn),30.25%
13,CN1CCN(CCOc2ccc(NC(=O)c3ccncc3)cc2)CC1,27%
14,Cc1ccc(CN2CC[C@H]3OCC[C@@H](C(=O)N4CCCCO4)[C@@H]3C2)o1,61.5%
15,COCCN1C[C@@H]2OCCN(c3ccnc(N(C)C)n3)[C@@H]2C1,-16.9%
16,Cc1cnn(CC2CN(c3ncnc4[nH]ccc34)CCO2)c1 (stereo not drawn),19.4%
17,CC(C)N1CCN(C(=O)C(C)n2cncn2)CC1 (stereo not drawn),19.6%
18,CC(=O)N1CCC2(CC1)C(=O)N(CC1CCN(C)CC1)c1ccccc12,-4.82%
19,NC(=O)C1CCN(C(=O)c2cc(S(=O)(=O)N3CCCCC3)cs2)CC1,56.3%
20,Cc1cnn(CCNCc2cc(C#N)ccc2F)c1,34.15%
21,CNc1cc(C2CN(Cc3cccnc3NC)CCO2)nc(C)n1 (stereo not drawn),1.62%
22,O=C1O[C@@H]2CN(C3CCOCC3)C[C@@H]2N1CCCc1ccc(F)cc1,33%

row,Compound,INHIBITION
1,CCCc1nc(N2CCC(CCO)CC2)c2cnn(C)c2n1,60%
2,CSC(C)Cc1c(-c2ccccc2)ncn1CCCNc1cccnc1 (stereo not drawn),82.5%
3,Cc1cnn(C2CCCN(C(=O)c3ccc(N4CCCC4)nn3)C2)c1 (stereo not drawn),25.1%
4,Cc1cc(C)nc(N2CCCC(c3nccn3CCCN(C)C)C2)c1 (stereo not drawn),17.1%
5,COc1ccc(C)cc1C(=O)N1CCCC(n2cncn2)C1 (stereo not drawn),-16%
6,CN1CCN(S(=O)(=O)c2cccc(F)c2)Cc2cccnc21,65.7%
7,CC(C(=O)NCc1ccc(N2CCCCCC2)nc1)n1cncn1 (stereo not drawn),31.2%
8,Cc1nn(CC(O)CN2CCc3ccccc3C2)c(=O)c(C#N)c1C (stereo not drawn),-1.75%
9,CN(C)C(=O)CN1C(=O)CCC12CCN(Cc1ccsc1)CC2,17.4%
10,CC[C@H](Cn1ncc2ccccc2c1=O)NC(=O)c1ccccn1,31.3%
11,CCN(Cc1ccncc1)c1nc(C)nc2oc(C)nc12,40.6%
12,CNC(=O)C1(c2cnccn2)CCCN1C(=O)c1ccc(F)cc1 (stereo not drawn),3.91%
13,CCN(Cc1cccc(Cl)c1)Cc1ncc(C(C)(C)C)o1,49%
14,CCOc1ccc(Cl)c(C(=O)NC)n1,49%
15,O=C(NC1CCN(c2nccs2)CC1)c1cccs1,22.2%
16,COc1cc(N2CCN(Cc3ccc(C)o3)C(CCO)C2)nc(N)n1 (stereo not drawn),35.2%
17,Cc1ncccc1Oc1nccnc1C1CCN(C(C)C)CC1,40.9%
18,Cc1ccc(CN(CCCN(C)C)Cc2cnc(N(C)C)nc2)o1,15.395%
19,O=C(O)c1cn(CC2CCCN(c3nc4ccccc4s3)C2)nn1 (stereo not drawn),46.6%
20,COCCN(C)C(=O)Nc1ccc2c(ccn2CC(=O)N(C)C)c1,19.73%
